The panel holds about 83,000 compounds, 20% with a hit somewhere; the sample as a whole holds those more often.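 How to read the values: 0–100, growth inhibition (40 = 60% inhibited); 0, no net growth; -100 to 0, cell death (-40 = 40% of starting cells died; -100 = all dead).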 Values without a mark were called inactive. Activity calls are given as the source filed them.

For this test, the system named is SK-MEL-2 melanoma. Briefly: NCI-60 one-dose screen, 48 h (100 = growth as untreated, 0 = no growth, -100 = all killed). The settings on record: 10 µM unless noted. As to the method: Growth inhibition of the SK-MEL-2 human tumor cell line is measured as a screen for anti-cancer activity. Cells are grown in 96 well plates and exposed to the test compound for 48 hours. Compounds are tested at a single concentration, which is 10^-5 M for most compounds. The reported endpoint is percent growth (GI% or GIPRCNT), where numbers from 0 - 100% represent growth inhibition, and numbers from -100% - 0 represent cell death. For example, a value of 40 represents 60% growth inhibition. A value of 0 means no net growth occurred over the course of the experiment. A value of -40 indicates 40% of cells at the beginning of the experiment died by the end of the experiment. A value of -100 means all cells are dead at the end of the experiment.
NCI-60 Human Tumor Cell Lines Screen was performed using the standard one-dose NCI protocol, which is described in more detail at https://dtp.cancer.gov/discovery_development/nci-60/default.htm.
Compounds with GIPRCNT values below 10 were considered active. Activity score was based on GIPRCNT using the following formula: […]
Score is 0 for GIPRCNT values of 100 or above, 50 for GIPRCNT values of 0, and 100 for GIPRCNT values of -100.
On to `COc1cc(CNS(=O)(=O)c2ccc(C)cc2)ccc1OCc1cn(-c2ccccc2)nn1`, for which the growth was 102%.
`Cc1nc2nc(SCC(=O)O)[nH]c2c(=O)[nH]1`: the growth is 96%.
For `CCc1nnc(NC(=O)c2nnn(-c3ccccc3)c2-c2ccco2)s1`, the growth was 108%.
Under `Fc1cc(-c2nnc3n2NC(=Nc2ccc(Cl)cc2)CS3)c(Cl)cc1Cl` stands 88.3%; under `O=c1c2cc(F)ccc2sc2c(NCCO)nc3ccccc3c12`, 102%; under `CCOC(=O)NCCc1ccccc1`, 104%.
As for `COC1=C(C)C(=O)c2c(c(CCCl)c3n2CCC3O)C1=O` (stereo not given), the growth is -48.8% (active).
With `O=C(/C=C/c1sc(Cl)nc1Cl)c1ccc(Br)cc1`, the growth was 96.4%.
Under `C#C[C@]1(O)CC[C@H]2[C@@H]3CC=C4c5sc(Nc6ccccc6)nc5CC[C@]4(C)[C@H]3CC[C@@]21C` stands 16.7%; under `O=C1NC(=O)C(c2ccccc2)(c2ccccc2)N1Cc1cn(-c2c3ccccc3nc3ccccc23)nn1`, 97.9%.
The result for `O=C(Nn1c(NCC(=O)N2c3ccccc3Sc3ccccc32)nnc1-c1ccc(O)cc1)c1ccccc1` reads 101%; that for `CCC(=O)Nc1ccc(-c2nc(-c3cccc(OC)c3)c(-c3ccnc(Br)c3)[nH]2)cc1`, 70.2%; that for `CCCCCCNC(=O)Oc1ccc(/C(=C(\C)c2ccc(Cl)cc2)c2ccc(OCCN3CCCCC3)cc2)cc1`, 86.4%.
The result for `Cc1ccc(C(=O)NN2C(=O)CSC2c2ccc(Cl)cc2)cn1` (stereo not given) reads 102%; that for `O=CN(SSN(C=O)C1CCCCC1)C1CCCCC1`, 111%.
Take `CCCCn1c(=O)c(-c2cc(-c3ccc(Cl)cc3)nc(-c3ccc(Cl)cc3)c2)cc2ccc(Cl)cc21`: the growth was 123%.
As for `CN1C(=O)CNC(=O)[C@H](NC(=O)c2nc3ccccc3cc2O)CSSC[C@H]1C(=O)NCCc1nc2ccccc2cc1O`, the growth was -17.1% (active).
Under `NCCOc1ncccc1/C=C1\C2C=CC=CC2C2C=CC(F)=CC12` (stereo not given) stands 113%; under `NCCNc1nc2ccccc2c2c(=O)c3cccc(F)c3sc12`, 102%; under `COc1ccc(C2C(C#N)=C(N)Oc3c2sc2c(C)cccc32)cc1` (stereo not given), 48.2%.
The result for `O=C(CS(=O)c1oc(-c2cccs2)nc1S(=O)(=O)c1ccc(Br)cc1)c1ccccc1` (stereo not given) reads 89.3%; that for `CCCCCCNC(=O)Oc1ccc(/C(=C(\C)c2ccc(Cl)cc2)c2ccc(OCCCN(C)C)cc2)cc1`, 92.1%; that for `CCOC(=O)CC1C(COC(=O)NC)OC(n2cnc3c(NC(=O)Nc4ccccc4)ncnc32)C1O[Si](C)(C)C(C)(C)C` (stereo not given), 60%.
Under `CCCSc1nc2ccc(C)cc2cc1/C=[N+](\[O-])c1ccccc1` stands 68.8%.
With `CC(=O)N1CCN(c2ccc(OCC3CO[C@](Cn4ccnc4)(c4ccc(Cl)cc4Cl)O3)cc2)CC1` (stereo not given in full), the growth was 86.8%.
Under `Cc1nc(NC(=O)COc2ccc(/C=C3\Cc4ccc(Cl)cc4C3=O)cc2)sc1C` stands 97.4%.
Take `COc1cc(C2CC(c3cccc(Br)c3)=NN2C(C)=O)cc(OC)c1OC` (stereo not given): the growth was 59.1%.
As for `Cc1nc2ccccc2n1CC1C(=O)NC(=O)NC1=O`, the growth was 120%.
Consider `COc1cc(C)c(Cc2cnc(N)nc2N)cc1OC`, for which the growth is 87%.
Consider `C=CCc1cc(C)ccc1NC(C(=O)NCC(=O)OC)c1ccccc1` (stereo not given), for which the growth was 96.4%.
Regarding `OC(COc1ccccc1)CN1CCN(c2ccc(Cl)cc2)CC1` (stereo not given), the growth was 104%.
The result for `COc1ccc2c(c1)C(C)Cc1c(ncnc1-n1c(C)nc3ccccc31)N2C` (stereo not given) reads 33.9%; that for `CCc1ccc(Oc2c(-c3ccc(OCc4ccc(Cl)cc4)cc3O)n[nH]c2C(F)(F)F)cc1`, 11.4%; that for `Cc1ccc(C(=O)N/N=C/c2cccc(Oc3ccccc3)c2)cn1`, 44.5%.
The result for `CC(C)(C)NC(=O)C(OC(=O)c1cccc(Cl)c1)c1ccc(Cl)cc1` (stereo not given) reads 96.1%; that for `CS(=O)(=O)Nc1cc(-c2ccc3ncnc(Nc4cccc(Cl)c4F)c3c2)cnc1Cl`, 28.4%; that for `Cc1nc2cnc(N)c(C#Cc3cncc(C(=O)Nc4ccc(CN5CCN(C)CC5)c(C(F)(F)F)c4)c3)c2nc1C`, -33.9% (active).
As for `Clc1ccc(C(/C=C/c2sc(Cl)nc2Cl)=N/Nc2cc(Cl)cc(Cl)c2)cc1`, the growth is 106%.
With `Cc1ccc(-c2nc(N3CCN(CC(=O)Nc4ccc(Cl)c(C(F)(F)F)c4)CC3)c3ccccc3n2)cc1`, the growth was 110%.
The result for `C/C(=N/NC(N)=S)c1sc(Nc2cccc(Cl)c2)nc1C` reads 86.6%.

The values are drawn from PubChem BioAssay (NCI).
